Source: PubChem BioAssay
DAX1 inh-1 – inhibitors of human orphan nuclear receptor DAX1 (NR0B1); AID 504766; P51843; HEK293 Gal4-DAX1 luciferase reporter, luminescence; inhibition, % at 6.75 µM; hit rate 0.99% among 340,000;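 active means inhibition above the mean over all tested compounds plus 3 SD, cut at about 4.2% in these data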;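 further: 0% = DAX1-transfected cells with DMSO and 100% = empty-vector control cells with DMSO; inhibition shows as a rise in luminescence from relieved DAX1 repression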
Target sequence (P51843 207-470 limits assumed): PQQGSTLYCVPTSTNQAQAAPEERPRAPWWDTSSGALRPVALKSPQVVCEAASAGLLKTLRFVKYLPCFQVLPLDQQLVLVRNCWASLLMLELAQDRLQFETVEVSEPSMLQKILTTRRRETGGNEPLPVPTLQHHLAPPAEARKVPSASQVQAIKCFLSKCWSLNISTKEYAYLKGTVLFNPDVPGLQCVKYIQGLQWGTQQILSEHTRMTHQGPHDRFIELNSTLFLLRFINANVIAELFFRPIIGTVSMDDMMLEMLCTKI
hcDAF12 agonist – activates DAF-12 receptor from parasite H. contortus; HEK293 hcDAF-12 lit1-tk-luc reporter, luminescence; 0% DMSO, 100% Δ7-dafachronic acid; hit rate 1.4% among 370,000; activation, % at 6.8 µM;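 active means activation above the mean of all tested compounds plus 3 SD, cut at about 5.5% in these data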;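 further: 100% = response to 3 µM Δ7-dafachronic acid high control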
SMARCA2 act – SMARCA2 function activation, primary screen. MG213 cells, MMTV-luciferase reporter, dexamethasone, overnight. hit rate 1% among 370,000. activation, % at 9.1 µM; in the data active means activation above about 7.8%;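 further: 0% = vehicle wells and 100% = reference activator wells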
DAX1 inh-2 – blocks DAX1 repression of SF-1 activated StAR promoter. HEK293T StAR-luciferase reporter, SF-1/DAX-1 repression relief. inhibition, % at 6.8 µM. hit rate 1.1% among 370,000. AID 652010;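 active means inhibition above the mean over all tested compounds plus 3 SD, cut at about 3.6% in these data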;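 further: 0% = DAX-1 cells with DMSO and 100% = cells lacking DAX-1 with DMSO; higher inhibition means more luminescence from relief of DAX-1 repression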
hgDAF-12 ag – hgDAF-12 agonism, primary luciferase screen; AID 687014; hit rate 1.8% among 370,000; HEK293 GAL4-hgDAF12 UAS-luciferase reporter, agonist luminescence; normalized to butyrate control; activation, % at 6.8 µM;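 active means activation above a cutoff set at the mean of all screened compounds plus 3 SD, cut at about 10% in these data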;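 further: 0% = DMSO wells and 100% = sodium butyrate wells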
ssDAF12 agonist – S. stercoralis DAF-12 activation, primary screen | HEK293 ssDAF-12/GRIP1 lit1-tk-luc reporter, luminescence; % of 3 µM dafachronic acid response | activation, % at 6.8 µM | hit rate 1% among 370,000 | AID 652126;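 active means activation above the mean over all tested compounds plus 3 SD, cut at about 0.9% in these data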;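 further: 0% = DMSO-only wells and 100% = 3 µM delta7-dafachronic acid wells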
SMARCA2 act conf – confirmation of SMARCA2 (BRM) function activators. shares compounds with SMARCA2 act. MG213 cells, MMTV-luciferase with dexamethasone, luminescence, overnight; MG213 cells expressing E1A, Rb sequestered; DMSO wells 0%, reference activator 100%. activation, % at 9.1 µM. hit rate 30% among 3,500;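 active means activation above its plate's cutoff, the mean activation of tested wells plus 3 SD, cut at about 7.9% in these data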
VP16 Luc act – GAL4-VP16 reporter activation counter-screen; shares compounds with SMARCA2 act; activation, % at 9.1 µM; hit rate 41% among 3,500; HEK293 GAL4-VP16 pG5luc reporter, luciferase luminescence; scaled: DMSO wells 0%, SAHA wells 100%;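 active means activation above the solvent-only control well mean plus 3 SD, averaged across control plates, cut at about 5.2% in these data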
Active calls of the source: *; · = no result given. Only some compounds are listed: those with a hit (about 4.8% of all), similar ones and a draw of the others.

SMILES	DAX1 inh-1	hcDAF12 agonist	SMARCA2 act	DAX1 inh-2	hgDAF-12 ag	ssDAF12 agonist	SMARCA2 act conf	VP16 Luc act
Cc1ccc2nc(-c3cccnc3)oc2c1	2	4	6	1	8	0	·	·
Cc1nccc(-c2cc(-c3ccc(Cl)cc3Cl)no2)n1	2	4	16*	0	8	-1	14*	3
CN1CCN(C(=O)c2cn(C)c3ccc(S(=O)(=O)N(C)C4CCCCC4)cc3c2=O)CC1	-3	-3	8.5*	2	-1	-1	-2	2
O=C(Nc1ccccc1)Nc1nc2ncccn2c1-c1ccc(F)cc1	·	-2	14*	2	6	-1	4	4
COc1ccc(CC(=O)N/N=C/c2cccs2)cc1OC	-1	-3	-2	0	-1	-1	·	·
CCN1CCCC1CNC(=O)c1ccc2c(c1)NC(=O)/C(=C\c1ccc(OC)c(OC)c1)S2 (centres undefined)	2	0	8.6*	1	3	-1	12*	0
O=C(Cc1cccs1)N1CCN(S(=O)(=O)c2ccccc2)CC1	0	-1	0	0	-1	-1	·	·
CCOc1ccc2nc(/N=C/c3c(C)[nH]n(-c4ccc(C)cc4)c3=O)sc2c1	1	4	11*	1	7	0	2	6.5*
CCOC(=O)CC[C@H](NC(=O)Cn1cc(C)c(=O)[nH]c1=O)C(=O)OCC	0	-1	-3	1	1	-1	·	·
COc1cccc(-c2cnc3c(NC=O)cc(-c4ccc(N5CCN(C)CC5)cc4)cn23)c1	·	1	15*	0	4	-1	37*	3
COc1cccc(NC(=O)c2cnc[nH]2)c1	1	0	4	1	4	0	·	·
CN(C)S(=O)(=O)c1cccc(C(=O)N2CCN(Cc3ccccc3)CC2)c1	1	-2	2	-1	0	-1	·	·
Cc1cc(NC(=O)CCS(=O)(=O)c2nc(-c3ccccc3)cc(C(F)(F)F)n2)no1	-1	-2	9.3*	0	-3	-1	-15	3
O=C1NC(c2ccccc2Br)=N/C1=C\c1ccco1	4	1	14*	0	3	-1	9.6*	7.3*
CCOC(=O)c1sc(N/N=C/c2ccccc2)nc1C	2	4	8.7*	3	7	1.2*	21*	13*
CCN(c1ccccc1)S(=O)(=O)c1ccc(C(=O)N2CCN(c3ccccc3F)CC2)cc1	-1	0	-5	-1	1	-1	·	·
CCOC(=O)C1=C(N)OC(C)=C(C#N)C1c1ccco1 (centres undefined)	0	-1	9.0*	0	-1	-1	1	1
O=C(c1ccc(F)cc1F)N1CCN(c2ccccn2)CC1	2	-2	0	0	3	-1	·	·
Cc1cc(N2CCC(C(=O)NC3CC3)CC2)nc(-c2ccccc2)n1	-2	0	-2	0	0	-1	·	·
CC(C)CCN1CC(C(=O)NCCC2=CCCCC2)CC1=O (centres undefined)	0	1	8.1*	2	-1	-1	2	2
CC[C@]12c3[nH]c4cc(CCC(=O)N(C)C)ccc4c3CCN1C(=O)[C@@H](CC(=O)NCCCOC)C[C@@H]2C(=O)N1CCN(C(=O)c2ccco2)CC1	-1	1	-2	1	2	0	·	·
CC(=O)C1CCC2C3CC=C4CC(SC(=N)N)CCC4(C)C3CCC12C (centres undefined)	-1	-2	10*	-4	2	-1	-6	1
CCOC(=O)N1CCN(C(=O)c2ccc3c(=O)n(Cc4ccc(Cl)cc4)c(=S)[nH]c3c2)CC1	0	0	8.2*	-1	4	-1	-4	1
Cn1sc2ccccc2c1=O	0	-1	13*	0	-2	-1	16*	2
COc1ccc(C2=Nn3c(nnc3-c3ccccc3OC)SC2)cc1OC	-4	-4	16*	4	-9	-1	16*	12*
SMILES	DAX1 inh-1	hcDAF12 agonist	SMARCA2 act	DAX1 inh-2	hgDAF-12 ag	ssDAF12 agonist	SMARCA2 act conf	VP16 Luc act
COc1ccc(-c2cc3ccc(O)cc3oc2=O)cc1OC	0	5.8*	8.5*	0	3	0	6	3
CC(C)(C)Cc1c(-c2ccco2)nc2ccc(Cl)cn12	·	1	13*	1	2	1	1	1
Cc1cc(C(=O)Nc2sc3c(c2C#N)CCC3)no1	1	1	5	1	8	0	·	·
Cc1cc(C(=O)CN2CCCCC2)c(C)n1-c1ccc(F)cc1	2	1	5	1	5	-1	·	·
COc1ccc(S(=O)(=O)N2CCOCC2)cc1NC(=O)CCCOc1ccccc1	0	-1	1	0	-1	-1	·	·
CCc1ccc(NC(=O)c2n[nH]c(=O)c3ccccc23)cc1	1	5	8.6*	2	8	0	7	6.3*
Cn1ccnc1C(=O)O[C@@H]1CCC[C@@]2(C(=O)N(Cc3ccccc3)c3ccccc32)[C@H]1NC(=O)CCc1ccccc1	·	-3	2	-1	-1	-1	·	·
CC(=O)c1cccc(N(C(=O)c2ccco2)C(C(=O)NC2CCCCC2)c2ccc(C)o2)c1 (centres undefined)	3	-2	-2	0	0	-1	·	·
CCN(C(=O)COC(=O)c1ccc(C)c(S(=O)(=O)N2CCCCC2)c1)C1CCS(=O)(=O)C1 (centres undefined)	-1	1	-1	-1	1	-1	·	·
CCCN(CCC)CCCNC(=S)Nc1ccc2nc(N3CCN(C)CC3)cc(C)c2c1	2	2	10*	1	0	-1	8.3*	1
COc1ccc(CCNc2nc3ccccc3n3cnnc23)cc1OC	3	0	0	0	-2	-1	·	·
COc1ccc(C2=NN(C(=O)CN3CCOCC3)C(c3nc4ccccc4[nH]3)C2)cc1 (centres undefined)	1	4	11*	2	10	0	7	7.6*
O=C(CSc1nnc(-c2cccs2)o1)c1cccs1	1	2	8.0*	1	6	-1	12*	7.0*
O=C(COc1ccc(F)cc1)N1CCC(c2ccccc2)C1 (centres undefined)	0	1	8.4*	1	8	0	5	7.9*
COC(=O)c1c(-c2ccccc2)[nH]c(-c2nccc3ccccc23)c1C(=O)OC	1	1	8.4*	0	0	0	0	3
